# According to PubChem BioAssay (NCATS):
# Records with an inconclusive call do not appear. Activity calls are given as the source filed them. The call rests on the fitted dose curve; in most records, active means well fitted curve in the direction sought with a large enough effect; inconclusive means small, poorly fitted or top-dose-only effect, or another doubt; inactive means no such curve, though single readings can be large; an effect the other way counts as inactive or inconclusive.
# Experiments:
# [1] = qHTS of pediatric cancer cell lines to identify multiple opportunities for drug repurposing: Confirmatory screen for A673 cells (AID 1347110);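 further: cells exposed to compound for 48 h before the viability read; nearly all actives have a fitted effect of over 65% in size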
# Outline: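 Forty-eight-hour viability assay. Follow-up compounds ran at 11-point dilutions; positive control bortezomib at 2.3 uM final, neutral control DMSO.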
# [2] = qHTS of pediatric cancer cell lines to identify multiple opportunities for drug repurposing: Confirmatory screen for SK-N-MC cells (AID 1347111);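 further: cells exposed to compound for 48 h before the readout; nearly all actives have a fitted effect of over 70% in size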
# Outline: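 Seed 500-1,000 cells/well; rest 5 h at 37 degrees C. Pin-transfer compounds, 11-point titration. Incubate 48 h. Add CellTiter-Glo, 15 min RT, read luminescence.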
# [3] = qHTS of pediatric cancer cell lines to identify multiple opportunities for drug repurposing: Confirmatory screen for BT-12 cells (AID 1347112);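 further: viability read after 48 h of compound exposure; nearly all actives have a fitted effect of over 55% in size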
# Outline: (§1)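 Cells (500-1,000/well) rested 5 h, then received compounds for 48 h; metabolically active cells were measured by CellTiter-Glo luminescence. Final concentrations spanned up to 46 µM (MIPE, 11-point) or 0.59 nM-46 µM (NPC, 8-point) in primary screens, 11-point in follow-ups.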
# [4] = qHTS of pediatric cancer cell lines to identify multiple opportunities for drug repurposing: Confirmatory screen for LAN-5 cells (AID 1347113); further: nearly all actives have a fitted effect of over 65% in size
# Outline: as §1
# [5] = qHTS of pediatric cancer cell lines to identify multiple opportunities for drug repurposing: Confirmatory screen for DAOY cells (AID 1347114); further: nearly all actives have a fitted effect of over 65% in size
# Outline: (§2)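 Viability measured as metabolically active cells via CellTiter-Glo luminescence following 48 hours of compound exposure, 11-point dilutions in confirmatory testing. 500-1,000 cells/well plated 5 hours before dosing; controls were DMSO and 2.3 µM bortezomib.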
# [6] = qHTS of pediatric cancer cell lines to identify multiple opportunities for drug repurposing: Confirmatory screen for NB-EBc1 cells (AID 1347115);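 further: cells exposed to compound for 48 h before the viability read; nearly all actives have a fitted effect of over 45% in size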
# Outline: as §1
# [7] = qHTS of pediatric cancer cell lines to identify multiple opportunities for drug repurposing: Confirmatory screen for SJ-GBM2 cells (AID 1347116); further: nearly all actives have a fitted effect of over 60% in size
# Outline: as §2
# [8] = qHTS of pediatric cancer cell lines to identify multiple opportunities for drug repurposing: Confirmatory screen for BT-37 cells (AID 1347117); further: nearly all actives have a fitted effect of over 55% in size
# Outline: as §1
# [9] = qHTS of pediatric cancer cell lines to identify multiple opportunities for drug repurposing: Confirmatory screen for TC32 cells (AID 1347118);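 further: cells exposed to compound for 48 h before the read; nearly all actives have a fitted effect of over 65% in size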
# Outline: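 qHTS, TC32, 48 h drug treatment, CellTiter-Glo luminescence as a proxy for metabolically active cells; primary top concentration 46 µM (MIPE 11-pt, NPC 8-pt); confirmatory 11-pt.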
# [10] = qHTS of pediatric cancer cell lines to identify multiple opportunities for drug repurposing: Confirmatory screen for MG 63 (6-TG R) cells (AID 1347119); further: nearly all actives have a fitted effect of over 55% in size
# Outline: as §1
# Potency means the concentration at half of the fitted maximal effect.
SMILES,Potency [1],Potency [2],Potency [3],Potency [4],Potency [5],Potency [6],Potency [7],Potency [8],Potency [9],Potency [10]
O=c1[nH]c2ccc(Cl)cc2c(N[C@@H]2CN3CCC2CC3)c1-c1nc2ccccc2[nH]1,261 nM (active),293 nM (active),13100 nM (active),1470 nM (active),9270 nM (active),522 nM (active),1040 nM (active),5850 nM (active),465 nM (active),–
CC(=Cc1csc(C)n1)[C@@H]1C[C@H]2O[C@@H]2CCC[C@H](C)[C@@H](O)[C@@H](C)C(=O)C(C)(C)[C@@H](O)CC(=O)O1,18.5 nM (active),20.8 nM (active),–,–,13.1 nM (active),–,104 nM (active),–,14.7 nM (active),16.5 nM (active)
CCCCCC[C@H]1C(=O)O[C@H](C)[C@H](NC(=O)c2cccc(NC=O)c2O)C(=O)O[C@@H](C)[C@@H]1OC(=O)CC(C)C,13100 nM (active),46.5 nM (active),–,5850 nM (active),–,14.7 nM (active),–,–,117 nM (active),13.1 nM (active)
C[C@@H]1O[C@@H](O[C@@H]2C=C3CC[C@@H]4[C@@H](CC[C@]5(C)[C@H](c6ccc(=O)oc6)CC[C@@]45O)[C@@]3(C)CC2)[C@H](O)[C@H](O)[C@H]1O,52.2 nM (active),32.9 nM (active),41.4 nM (active),58.5 nM (active),7.4 nM (active),26.1 nM (active),58.5 nM (active),13.1 nM (active),23.3 nM (active),7.4 nM (active)
C[C@@]12OC(=O)[C@]1([C@@H](O)[C@@H]1C=CCCC1)NC(=O)[C@H]2CCCl,585 nM (active),–,2930 nM (active),737 nM (active),657 nM (active),–,737 nM (active),–,–,293 nM (active)
COC1=CC(C)=C[C@@H](C)[C@@H](O)[C@@H](C)CC(C)=CC=C[C@H](OC)[C@H]([C@@H](C)[C@@H](O)[C@H](C)[C@@]2(O)C[C@@H](O)[C@H](C)[C@@H](C(C)C)O2)OC1=O,inactive,–,–,–,inactive,–,–,–,–,inactive
CC[C@H]1C=CC=CC[C@@H](C)[C@H](O)[C@@](C)(O)C(=O)[C@@H](C)[C@H](O)[C@@H](C)C(=O)[C@@H](C)[C@H](O)[C@@H](C)C=CC(=O)O[C@@H]2[C@@H](C)[C@H](CC1)O[C@]1(CC[C@H](C)[C@H](C[C@@H](C)O)O1)[C@H]2C,–,233 nM (active),–,–,3.7 nM (active),208 nM (active),20800 nM (active),58.5 nM (active),1850 nM (active),117 nM (active)
O=[N+]([O-])c1c(Cl)c(Cl)cc(Cl)c1Cl,–,38000 nM (active),inactive,–,inactive,–,–,–,–,inactive
CC(C)N[C@@H]1CCn2c(=O)[nH]c3cccc(c32)[C@@H]1O,–,18500 nM (active),inactive,inactive,inactive,inactive,inactive,inactive,–,inactive
COc1ccc(C(=O)c2c(C)n(CCN3CCOCC3)c3cc(I)ccc23)cc1,26100 nM (active),–,–,–,18500 nM (active),–,–,–,–,14700 nM (active)
COc1cc([C@@H]2c3cc4c(cc3[C@@H](O)C3COC(=O)C32)OCO4)cc(OC)c1O (stereo partly specified),522 nM (active),–,–,–,185 nM (active),3690 nM (active),inactive,737 nM (active),585 nM (active),293 nM (active)
C[C@]12Cc3cn[nH]c3C[C@@H]1CC[C@@H]1[C@H]2CC[C@@]2(C)[C@H]1CC[C@]2(C)O,inactive,–,–,–,–,inactive,inactive,–,–,inactive
Cc1c(C(=O)Nc2cccc(C(F)(F)F)c2)cc(-c2ccccc2)n1CCCN1CCOCC1,–,26900 nM (active),–,42700 nM (active),38000 nM (active),42700 nM (active),–,42700 nM (active),–,–
CC[C@@H]1[C@@H](C)O[C@@](O)([C@@H](C)[C@H](O)[C@H](C)[C@H]2OC(=O)C=CC=C[C@@H](C)[C@@H]([C@@H](C)[C@@H](O)[C@H](C)[C@@]3(O)C[C@H](O[C@H]4C[C@H](O)[C@H](O)[C@H](C)O4)[C@H](CC)[C@@H](C)O3)OC(=O)C=CC=C[C@@H]2C)C[C@H]1O[C@H]1C[C@H](O)[C@H](O)[C@H](C)O1,–,inactive,inactive,inactive,–,–,inactive,inactive,inactive,–
S=C(SSC(=S)N1CCCCC1)N1CCCCC1,10400 nM (active),–,–,1040 nM (active),–,–,–,–,2610 nM (active),–
CC(=Cc1csc(C)n1)[C@@H]1C[C@H]2O[C@]2(C)CCC[C@H](C)[C@@H](O)[C@@H](C)C(=O)C(C)(C)[C@@H](O)CC(=O)O1,7.4 nM (active),5.9 nM (active),–,–,11.7 nM (active),–,–,5.2 nM (active),3.7 nM (active),3.3 nM (active)
CCC(=O)OC1CCC2C3CCC4=CC(=O)CC[C@@]4(C)C3CC[C@]12C (stereo partly specified),inactive,–,inactive,inactive,inactive,inactive,inactive,inactive,–,inactive
CS(=O)(=O)c1ccc(C(=O)C2C(=O)CCCC2=O)c([N+](=O)[O-])c1,inactive,–,inactive,inactive,inactive,inactive,inactive,inactive,inactive,inactive
CO[C@H]1CCC(O[C@H]2C[C@H]([C@]3(C)CC[C@]4(C[C@H](O)[C@@H](C)[C@@H]([C@@H](C)C=C(C)C(=O)[C@H](C)C[C@H](C)C(=O)O)O4)O3)O[C@]3(O[C@@H]([C@H]4O[C@@](O)(CO)[C@H](C)C[C@H]4C)C[C@H]3C)[C@H]2C)O[C@H]1C (stereo partly specified),1850 nM (active),–,2930 nM (active),2330 nM (active),20800 nM (active),–,–,–,–,2080 nM (active)
CCCN1CCO[C@@H]2c3cc(O)ccc3OC[C@@H]21,inactive,–,–,inactive,inactive,inactive,inactive,–,–,inactive
COc1ccc2c(c1)CN(C)CC2c1ccc(Cl)c(Cl)c1 (stereo unspecified),–,6570 nM (active),inactive,–,–,–,1470 nM (active),23300 nM (active),6570 nM (active),–
Cc1c(N)nc([C@H](CC(N)=O)NC[C@@H](N)C(N)=O)nc1C(=O)N[C@H](C(=O)N[C@@H](C)[C@H](O)[C@@H](C)C(=O)N[C@@H](C(=O)NCCc1nc(-c2nc(C(=O)NCCC[S+](C)C)cs2)cs1)[C@@H](C)O)C(O[C@H]1O[C@H](CO)[C@H](O)[C@@H](O)[C@@H]1O[C@H]1O[C@H](CO)[C@@H](O)[C@H](OC(N)=O)[C@H]1O)c1cnc[nH]1 (stereo partly specified),9270 nM (active),–,–,inactive,–,–,inactive,–,–,–
C=CCON=C(C[C@H]1O[C@@H]2O[C@]3(C)CC[C@@H]4[C@H](C)CC[C@@H]([C@H]1C)[C@@]24OO3)[C@H]1O[C@@H]2O[C@]3(C)CC[C@H]4[C@H](C)CC[C@@H]([C@@H]1C)[C@@]24OO3,–,147 nM (active),261 nM (active),522 nM (active),1850 nM (active),–,–,147 nM (active),–,–
O=C(O)COc1nc(Cl)c(Cl)cc1Cl,2180 nM (active),–,inactive,inactive,inactive,inactive,–,inactive,–,inactive
O=C1C(I)=CC(=C(c2cc(I)c(O)c(I)c2)c2ccccc2C(=O)O)C=C1I,3690 nM (active),–,inactive,–,–,inactive,–,inactive,–,inactive
